This is a sample that favours compounds with a hit; in the whole collection about 0.81% have one here.
SRC3 inh = inhibitors of human steroid receptor coactivator 3 (SRC3); hit rate 0.17% among 360,000; AID 588352; inhibition, % at 3.6 µM; HEK293 GAL4-SRC3 luciferase reporter, luminescence; Q9Y6Q9;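 active means inhibition above a per-campaign cutoff, the mean of all compounds plus 3 SD, cut at about 60% in these data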;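 further: 0% = DMSO-treated cells and 100% = gossypol-treated cells at 36 µM; higher means less SRC3-driven luciferase light from the GAL4 reporter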
LRH-1 inv ag = NR5A2 inverse agonism in reporter assay; hit rate 0.13% among 360,000; AID 602396; HEK293T StAR-luciferase reporter, LRH-1 transfected, 24 h; O00482; inhibition, % at 3.6 µM;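 active means inhibition above the mean inhibition of all tested compounds plus 3 SD, cut at about 73% in these data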;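 further: 0% = DMSO wells and 100% = reporter-only cells lacking LRH-1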
Target sequence (O00482 whole entry, looked up): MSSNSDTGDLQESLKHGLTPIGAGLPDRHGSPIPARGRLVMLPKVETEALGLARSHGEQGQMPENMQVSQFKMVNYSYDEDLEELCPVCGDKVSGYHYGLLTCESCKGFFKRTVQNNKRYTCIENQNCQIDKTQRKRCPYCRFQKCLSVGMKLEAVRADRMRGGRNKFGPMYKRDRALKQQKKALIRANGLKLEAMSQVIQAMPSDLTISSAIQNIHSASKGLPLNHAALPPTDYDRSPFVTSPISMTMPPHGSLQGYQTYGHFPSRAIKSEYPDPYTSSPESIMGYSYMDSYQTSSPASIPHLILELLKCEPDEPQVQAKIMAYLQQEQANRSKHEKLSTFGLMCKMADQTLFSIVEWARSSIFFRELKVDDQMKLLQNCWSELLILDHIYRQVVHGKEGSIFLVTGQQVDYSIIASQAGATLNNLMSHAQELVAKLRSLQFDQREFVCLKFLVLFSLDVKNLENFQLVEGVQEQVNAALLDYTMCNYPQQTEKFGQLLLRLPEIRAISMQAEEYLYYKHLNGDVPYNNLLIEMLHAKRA
NCOA2 inhibitor = inhibits human steroid receptor coactivator 2 | inhibition, % at 9 µM | Q15596 | HEK293 GAL4-SRC2 luciferase reporter, luminescence | hit rate 0.17% among 370,000;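 active means inhibition above the mean inhibition of all tested compounds plus 3 SD, set per campaign, cut at about 52% in these data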;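 further: 0% = DMSO treated cells and 100% = cells given Gossypol at 36 µM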
COUP-TFII inh = NR2F2 (human) inhibition, primary screen; AID 686940; hit rate 0.7% among 370,000; P24468; HEK293T NGFI-A luciferase reporter, luminescence; inhibition, % at 8.6 µM;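 active means inhibition above a per-plate cutoff, mean inhibition of test wells between control levels plus 3 SD, cut at about 38% in these data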;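 further: cells cotransfected with COUP-TFII expression vector driving the NGFI-A reporter; 0% = median of COUP-TF2 test wells and 100% = reporter-only cells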
SRC1 inh = inhibitors of human steroid receptor coactivator 1 (SRC1); Q15788; hit rate 0.12% among 360,000; inhibition, % at 3.6 µM; HEK293 GAL4-SRC1 luciferase reporter, luminescence;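 active means inhibition above the campaign mean plus 3 SD, with each screening campaign given its own cutoff, cut at about 60% in these data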;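 further: 0% = DMSO treated cells and 100% = gossypol at 36 µM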
VP16 Luc counter = inhibits VP16 reporter, flagging COUP-TFII antagonist hits | inhibition, % at 8.5 µM | AID 687007 | hit rate 25% among 2,500 | HEK293 Gal4-VP16 luciferase reporter, luminescence | shares compounds with COUP-TFII inh; in the data active means inhibition above about 13%
NR2F2 inh conf = confirmation of human COUP-TFII (NR2F2) inhibitors | shares compounds with COUP-TFII inh | HEK293 NGFI-A luciferase reporter, luminescence | inhibition, % at 8.5 µM | hit rate 45% among 2,500;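 active means mean inhibition over three repeats above a set limit taken from the earlier primary screen, cut at about 38% in these data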;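 further: 100% = cells given the luciferase reporter alone without the COUP-TF2 vector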
The depositor's hits bear a star; / = not tested or not shown.

SMILES | SRC3 inh | LRH-1 inv ag | NCOA2 inhibitor | COUP-TFII inh | SRC1 inh | VP16 Luc counter | NR2F2 inh conf
CCOC(=O)c1c(C)n(C)c2ccc(O)c(CN3CCN(C)CC3)c12 | 17 | 26 | -16 | -7 | 3 | / | /
Cc1cccc(C)c1NC(=O)N1CCN(c2nc3ccccc3s2)CC1 | 28 | 8 | 12 | 48* | 15 | -14 | 26
COC(=O)c1cn(CCOc2ccc(C)cc2)c2ccccc12 | 6 | 0 | -2 | -9 | 9 | / | /
OCC[C@H]1C[C@@H](O)[C@H](O)[C@@]2(CCCCO2)O1 | -6 | -7 | 14 | -19 | 13 | / | /
CCN(CC)CCNc1ccc(CO)c2oc3cc(Cl)ccc3c(=O)c12 | -13 | 13 | -49 | -2 | 14 | / | /
COc1ccc(/C=C2/SC(=S)N(CCC(=O)O)C2=O)cc1 | 48 | 20 | 84* | 46* | 49 | 12 | 56*
NC(=O)c1ccc(N2CCN(S(=O)(=O)c3ccccc3)CC2)c([N+](=O)[O-])c1 | 5 | 38 | 31 | 54* | 30 | 2 | 43*
CCOC(=O)[C@@]12CCCC=C1N(CCc1ccc(Cl)cc1)C(=O)[C@H]2CC(=O)N1CCCC1 | / | / | 8 | 44* | / | 7 | 40*
CCCC/C=C1/[C@H](c2ccc(Cl)cc2)N(Cc2ccc3c(c2)OCO3)C2=N[C@H](c3ccccc3)CC(=O)N21 | / | / | 23 | 2 | / | / | /
CC(=O)Nc1cccc(-c2ccnc3c2CC(C(=O)Nc2ccc(F)c(Cl)c2)O3)c1 (stereo not drawn) | -12 | 1 | -10 | 5 | 5 | / | /
O=c1[nH]c(=O)n(C2CC(O)C(CO)O2)cc1Br (stereo not drawn) | 20 | -120 | -62 | 20 | 23 | / | /
Cc1c(C(=O)Nc2ccncc2)sc2nc(-c3ccccc3)cn12 | 7 | -36 | 11 | 52* | 7 | -41 | 12
CCCCCC[C@H](CN(CCCC)S(C)(=O)=O)c1ccccc1 | / | / | 0 | 14 | / | / | /
Cc1nc2ccccc2c2c1CC(C(C)(Cl)Br)O2 (stereo not drawn) | 23 | 24 | 35 | 54* | 17 | 6 | 56*
Cc1ccc2oc(-c3cccc(NC(=S)NC(=O)/C=C/c4ccco4)c3)nc2c1 | 4 | 17 | -7 | 47* | -22 | -31 | -13
CC1CCc2c(sc(NC(=O)CSc3ncn[nH]3)c2C#N)C1 (stereo not drawn) | 53 | 47 | 82* | 86* | 44 | 80* | 84*
CCCCS(=O)(=O)N1CCCC(C(=O)Oc2ccc(Cl)cc2)C1 (stereo not drawn) | 12 | -3 | -55 | -16 | 12 | / | /
c1ccc(CCNc2ncnc3ccccc23)cc1 | 11 | -54 | 15 | 57* | -22 | -149 | 29
O=C(CCl)N1CCN(S(=O)(=O)Cc2ccccc2)CC1 | 26 | 48 | 48 | -5 | 19 | / | /
CCc1ccc(NC(=O)CSc2nnc(CNC(=O)c3ccco3)o2)cc1 | -15 | 15 | 14 | 18 | -16 | / | /
Cc1cc(C(=O)COC(=O)c2cccnc2Cl)c(C)n1CC1CCCO1 (stereo not drawn) | 61 | 41 | 47 | 63* | 58 | -22 | 56*
CCN(CC)C(=O)c1oc2ccc(S(=O)(=O)N3CCCCCC3)cc2c1C | 23 | 6 | 24 | 20 | 3 | / | /
Cc1ccc(-c2c[n+](Cc3cccc(Cl)c3)c3n2CCC3)cc1 | 34 | 24 | 11 | 38* | 16 | 4 | 8
CNC(=O)c1cc(S(=O)(=O)NCc2ccncc2)ccc1OC | 0 | 15 | -33 | 13 | 0 | / | /
COc1cccc(NC(=O)CSc2nnc(-c3cc(C)n(-c4ccccc4)c3C)o2)c1 | 49 | 59 | 40 | 68* | 43 | 30* | 70*
SMILES | SRC3 inh | LRH-1 inv ag | NCOA2 inhibitor | COUP-TFII inh | SRC1 inh | VP16 Luc counter | NR2F2 inh conf
Cc1cc(C)n2c(Nc3ccc4c(c3)OCCO4)c(-c3cc4ccccc4o3)nc2n1 | / | 43 | 37 | 51* | / | -26 | -16
C[n+]1c2n(c3ccccc31)N=C(c1cc(C(C)(C)C)c(O)c(C(C)(C)C)c1)CS2 | 60 | 79* | 9 | 81* | 7 | 29* | 87*
CN(C)c1ccc(C(=S)Nc2ccccc2)cc1 | 50 | 9 | 39 | 46* | 42 | -89 | 22
O=C(C=P(c1ccccc1)(c1ccccc1)c1ccccc1)c1ccccc1-c1ccccc1C(=O)C=P(c1ccccc1)(c1ccccc1)c1ccccc1 | 62* | 94* | 8 | 80* | 59 | / | /
O=C(O)CCCN1C(=O)/C(=C\c2ccco2)SC1=S | 23 | 10 | 47 | 44* | 2 | 50* | 36
Cc1ccc(S(=O)(=O)c2nc(S(=O)(=O)c3ccccc3)sc2N2CCN(C)CC2)cc1 | 19 | 10 | -6 | 0 | -17 | / | /
COc1ccccc1N(C)S(=O)(=O)c1ccc(C(=O)Nc2nc(C)cs2)cc1 | 15 | 4 | 20 | 40* | 9 | -10 | 12
C=CCNc1nc2c(c(=O)n(C)c(=O)n2C)n1CC | 9 | 14 | 0 | 3 | -6 | / | /
CCOC(=O)c1cnc(-n2nc(C)cc2C)nc1NC1CCCCC1 | 5 | 19 | 23 | 77* | 12 | -2 | 72*
COC1=C[C@H](C(=O)NCc2ccccc2)[C@H](C)[C@@H](c2ccccc2)CC1=O | / | / | -13 | 4 | / | / | /
CCN(CC)S(=O)(=O)c1cccc(C(=O)Nc2ccc(C#N)cc2)c1 | 20 | 33 | 4 | 55* | 9 | -5 | 40*
CCOC(=O)/C=C1\CN(Cc2cc(OC)c(OC)c(OC)c2)S(=O)(=O)c2ccc(C(F)(F)F)cc21 | 3 | -7 | -9 | 48* | -2 | -8 | 0
C=CC[n+]1c(-c2ccc(C)cc2)csc1Nc1c(C)n(C)n(-c2ccccc2)c1=O | 7 | 23 | -21 | 4 | -12 | / | /
Clc1cccc(Nc2ncnc3ccc(Br)cc23)c1 | 29 | 0 | 37 | 25 | 28 | / | /
C[C@H](CO)N1C[C@H](C)[C@H](CN(C)C(=O)Nc2ccc(F)cc2)Oc2ncc(Br)cc2C1=O | / | / | -7 | 1 | / | / | /
Cc1cccc(Cl)c1NC(=O)N1CCCN(c2nc3ccc(Cl)cc3s2)CC1 | 22 | 14 | 7 | 49* | 23 | -20 | 41*
CCOC(=O)c1c(NC(=S)N2CCN(C)CC2)sc2c1CCN(C(=O)OCC)C2 | 35 | -13 | -11 | 39* | -4 | 1 | 8
CN1CCN(c2ccc(-c3ccc4ccccc4n3)cc2)CC1 | 80* | 74* | 76* | 90* | 79* | 52* | 90*
Cc1cc(C)nc(NC(N)=NCCc2ccccc2)n1 | 51 | 48 | 25 | 43* | 38 | -12 | 19

Source: PubChem BioAssay
